A340 absorber – compounds absorbing at 340 nm; compound absorbance at 340 nm, fold over control; fold change at 10 µM; 65,000 tested, under 10 active; AID 708;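 active = at 10 µM dose, initial 340 nm absorbance at least 2 fold that of control wells; inactive = change under 2 fold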;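 also: initial absorbance extrapolated from kinetic A340 decline of NADH oxidation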
Autofluor 339 – intrinsic fluorescence of library compounds, ex339/em460 – biochemical, MLSMR library, data from DPM-DC assay, artefact control, profiling panel. AID 709. 65,000 tested, 5.5% active. compound autofluorescence, ex339/em460 nm, NADH buffer; stronger effect = higher value; 1 = no-compound wells, NADH background. fluorescence fold increase at 10 µM;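 active = at 10 µM, mean starting fluorescence two-fold or more over control wells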;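 also: signal is the first read of a kinetic run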
NADH enzymes – inhibitors of enzymes used to reach an NAD/NADH endpoint | coupled PK/LDH NADH assays, four targets | IC50, µM (titrated, usually from 10 µM), inactives show at the highest dose inhibition | 65,000 tested, 0.02% active;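 active = single-dose screening hits from any of four coupled enzyme assays that gave an IC50 when retested across doses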;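 also: the DPM-DC format reads NADH fluorescence rather than 340 nm absorbance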
DPM-DC inhibit – S. pneumoniae DPM-DC inhibition. calls only at 10 µM. 65,000 tested, 0.49% active. purified DPM-DC, PK/LDH coupled NADH fluorescence;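 active = the 320 compounds with the highest percent inhibition in the single-dose primary screen, excluding strongly autofluorescent ones, cut at about 32% in these data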;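 also: kinetic rate of NADH fluorescence loss reporting ADP formed by the decarboxylase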
MK inhibit – S. pneumoniae mevalonate kinase inhibition. purified MK, PK/LDH-coupled NADH absorbance 340 nm. inhibition, % at 10 µM. 65,000 tested, 0.48% active. AID 555;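 active = ranked among the strongest by inhibition in the single 10 µM screen, a fixed top-ranked set picked for dose follow-up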
PMK inhibit – inhibitors of Streptococcus pneumoniae phosphomevalonate kinase; purified PMK, PK/LDH-coupled NADH absorbance 340 nm; inhibition, % at 10 µM; 65,000 tested, 0.49% active; AID 539;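 active = top-ranked compounds by inhibition in the single 10 µM screen, taking a fixed number of the strongest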;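 also: 0% = full reaction with DMSO carrier and 100% = background rate without enzyme reaction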
Active calls of the source: *; i = inactive; nt = no result given; + = active, no number; [ ] = dose if it differs, or a comment. Compounds with a hit are over-represented: about 6.8% of the library has one in this group of screens.

SMILES	A340 absorber	Autofluor 339	NADH enzymes	DPM-DC inhibit	MK inhibit	PMK inhibit
CCn1c(=O)c(C2=NS(=O)(=O)c3ccccc3N2)c(O)c2ccccc21	1.1	2.48*	11.0%	i	0.0	12.0
O=c1[nH]c2ccccc2cc1-c1noc(-c2cccnc2)n1	1.08	4.18*	7.0%	nt	8.0	6.0
CC1(C)Cc2c(sc3nc4n(c(=O)c23)CCC4)CO1	1	1.07	3.0%	i	9.0	0.0
N#Cc1ccc(NC(=O)N2CCC(c3nc4c(nnn4Cc4cccc(Cl)c4)c(=O)[nH]3)CC2)cc1	1.01	1.1	5.0%	i	4.0	11.0
CCCc1cc(=O)oc2c(CN3CCCC3)c(O)c(Cl)cc12	1.1	2.35*	3.0%	nt	0.0	6.0
Cc1cccc(C)c1NC(=O)C(c1ccccc1)N1CCC2(CC1)OCCO2 (centres undefined)	0.99	1.02	5.0%	i	3.0	12.0
O=C(NCc1cccs1)C1CCCN(c2nc3ccccc3o2)C1 (centres undefined)	0.99	1.05	12.0%	i	10.0	25.0*
COc1ccc2c(c1)CCc1c(C(=O)Nc3ccc(OC)c(OC)c3)noc1-2	0.99	2.17*	5.0%	i	0.0	16.0
c1nc(NCCN2CCOCC2)c2sc3nc(N4CCOCC4)c4c(c3c2n1)CCC4	1.23	2.29*	5.0%	nt	10.0	0.0
CCOC(=O)c1c(NC(=O)c2noc3c2CCCC3)sc(C)c1C	1.03	3.26*	16.0%	i	22.0	0.0
COc1ccc(NC(=O)N(CCCN(C)C)Cc2cc3cc(OC)ccc3[nH]c2=O)cc1	1.07	1.77	8.0%	i	7.0	16.0
CCC(=O)Nc1cc(NC(=O)CSc2nnc(C(C)C)n2CC)ccc1C	0.98	1.1	8.0%	i	9.0	15.0
CC12C=CC3(CN(Cc4ccccc4)C(=O)C3C1C(=O)NC1CC1)O2 (centres undefined)	0.97	1.03	11.0%	i	5.0	28.0*
CCn1c(=O)c2cc(C(=O)NCc3cccs3)sc2c2ccccc21	1.09	1.82	4.0%	i	0.0	7.0
Cn1c(=O)c2nc(-c3ccccc3)oc2c2ccccc21	1.05	5.01*	5.0%	nt	2.0	8.0
CC(C)(C)OC(=O)NCCC(=O)Oc1ccc2ccc(=O)oc2c1	1.03	2.26*	8.0%	nt	6.0	9.0
c1cncc(-c2nnc(-c3cccs3)o2)c1	1.02	2.26*	6.0%	i	11.0	8.0
COc1nc2ccccc2c(=O)n1OCC(C)C	1	1.1	6.0%	i	6.0	11.0
CCOc1ccc2nc(NC(=O)C3CCN(c4cnccn4)CC3)sc2c1	1.04	2.61*	10.0%	i	0.0	11.0
COc1ccc(-c2ccc(-c3noc(-c4ccccc4C)n3)c(OC)n2)cc1	1.18	3.84*	2.0%	nt	0.0	3.0
O=C(OCc1nc2ccccc2s1)c1cnccn1	0.97	1.07	4.0%	i	3.0	10.0
O=C(NCc1ccco1)c1ccc(NC(=O)C2COc3ccccc3O2)cc1 (centres undefined)	1.04	1.1	3.0%	i	3.0	6.0
COc1ccc(-c2ccc(-c3noc(-c4ccco4)n3)c(OC)n2)cc1	1.24	3.69*	6.0%	nt	10.0	1.0
CCOc1ccccc1NC(=O)C1Cc2ccccc2CN1S(C)(=O)=O (centres undefined)	1	1.12	4.0%	i	7.0	5.0
COc1ccccc1Cn1c(-c2ccco2)nc2nc3ccccc3nc21	1.04	1.74	4.0%	i	9.0	1.0
SMILES	A340 absorber	Autofluor 339	NADH enzymes	DPM-DC inhibit	MK inhibit	PMK inhibit
CCC(C)c1ccc2oc(-c3ccc(NC(=O)c4ncn[nH]4)cc3)nc2c1 (centres undefined)	1.16	3.61*	6.0%	nt	11.0	0.0
O=C(c1ccco1)N1CCN(C2CCCC2)CC1	1.08	1.14	19.0%	i	50.0*	6.0
Cc1nn(-c2ccccc2)c(C)c1C(=O)OCC(=O)c1c(N)n(CC(C)C)c(=O)n(C)c1=O	0.99	1.08	2.0%	i	0.0	9.0
CCOC(=O)Nc1sc2c(c1C(=O)OCC)CCC2	1.02	1.15	2.0%	i	2.0	3.0
CCN1C(=O)c2cccc3c(S(=O)(=O)NCc4ccco4)ccc1c23	1.05	2.29*	7.0%	i	8.0	3.0
Cc1ccc(/C=c2\s/c(=C(/C#N)C(=O)N3CCCC3)n(Cc3ccco3)c2=O)s1	0.99	1.05	2.0%	i	3.0	10.0
CCCCCSc1nnc2c(n1)OC(C)N(C(C)=O)c1ccccc1-2 (centres undefined)	1.11	1.05	7.0%	i	10.0	10.0
COc1cccc(N2CCN(C3CC(=O)N(c4ccc(C)c(Cl)c4)C3=O)CC2)c1 (centres undefined)	1.01	1.02	18.0%	i	40.0*	11.0
CCOC(=O)c1c(C)n(OCc2ccccc2)c2ccc3nonc3c12	1.04	2.2*	6.0%	nt	2.0	10.0
CC1NC(=O)N(C)C2NC(=O)N(C)C(c3ccccc3)C12 (centres undefined)	0.99	1.13	8.0%	i	9.0	15.0
CCCc1nc2oc3c(NCC4CCCO4)ncnc3c2c2c1COC(C)(C)C2 (centres undefined)	1.02	3.17*	11.0%	i	7.0	3.0
Cc1ccccc1Nc1cc2ccccc2c(=O)[nH]1	1.01	2.75*	13.0%	nt	0.0	4.0
CCN=c1sc(C(=O)NCCc2ccccc2)cc(=O)n1CC	1.05	1.03	8.0%	i	0.0	25.0*
CC1(C)Oc2ccc3ccc(=O)oc3c2-c2cn[nH]c21	1.11	1.38	3.0%	i	0.0	6.0
CCOc1nc(-c2ccccc2)ccc1-c1noc(-c2ccco2)n1	1.03	2.58*	16.0%	i	0.0	19.0
CCC(C)(C)n1nnnc1CN(Cc1cccs1)Cc1cc2cc(OC)ccc2[nH]c1=O	1.01	1.68	7.0%	i	9.0	8.0
Cc1c(/C=N/n2cnnc2)c2ccccc2n1CCOc1ccc(Cl)cc1	1.13	1.03	4.0%	i	10.0	0.0
COc1cc(C(=O)O)ccc1OC(C)=O	1.03	1.02	5.0%	i	3.0	13.0
COc1cc(OC)c(C2C(C(=O)N3CCOCC3)=C(C)NC3=C2C(=O)CC(C)(C)C3)cc1OC (centres undefined)	1.11	1.16	4.0%	i	6.0	0.0
CCOC(=O)C1CCCN(Cc2ccc(O)c(OC)c2)C1 (centres undefined)	1.05	1.1	10.0%	i	30.0	0.0
COCCn1c(N)c(C(=O)NCC2CCCO2)c2nc3ccccc3nc21 (centres undefined)	1.06	2.35*	7.0%	nt	11.0	3.0
CCOc1ccccc1CN(Cc1ccco1)S(=O)(=O)c1ccc(-n2cnnn2)c(OC)c1	1	1.04	3.0%	i	7.0	8.0
COC(=O)Cc1c(C)nc2nc(-c3ccco3)[nH]n2c1=O	1	1.04	1.0%	i	8.0	0.0
CCCOc1ccc(-c2nnc(-c3ccncc3)o2)cc1	1	2.4*	7.0%	i	2.0	3.0
O=C(C1Cc2ccccc2CN1S(=O)(=O)c1ccc(F)cc1)N1CCCCC1 (centres undefined)	1.02	1.08	4.0%	i	5.0	6.0
Cc1noc(C)c1C(=O)OCC(=O)NCCc1ccc(Cl)cc1	0.99	1.08	5.0%	i	0.0	14.0
O=c1cc(-c2ccco2)nc(-c2cccs2)o1	1.08	1.1	3.0%	i	2.0	6.0
Cc1nn(-c2ccccn2)c2c1-c1nc(N)ncc1CC2	1.04	3.62*	4.0%	nt	0.0	7.0

Source: PubChem BioAssay (SRMLSC)
